Among the data in PubChem BioAssay are composite z-score and z-score values, retold here.

Activity calls are given as the source filed them.

Test [1] is described as follows: small molecules captured by biotinylated probe aFSTL3 – biochemical, small-molecule microarray, fluorescence 635/667, stem cell growth factor project, primary screen (AID 1064).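 Note: measures binding of the biotinylated anti-FSTL3 antibody to printed compounds.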 Particulars: higher = more signal.
The nature of test [2]: binders from COS7 lysate, DM2A8 probe, primary screen, torsin A project, cell lysate, small-molecule microarray, fluorescence 635/667 (AID 1065). Particulars: higher = more signal, COS7 lysate expressing mutant human TOR1A.
Test [3] can be described thus: small molecules captured by biotinylated probe aFGF2 – biochemical, small-molecule microarray, fluorescence 635/667, stem cell growth factor project, primary screen (AID 1067).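 Note: measures binding of biotinylated aFGF2 protein to printed compounds on slides; z-score merges feature fluorescence and signal-to-noise across triplicate slides.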 The conditions noted are these: higher = more signal.
A short description of test [4]: small molecules captured by biotinylated probe aFGF10 – biochemical, small-molecule microarray, fluorescence 635/667, stem cell growth factor project, primary screen (AID 1071).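 Note: score merges 667 nm spot intensity and signal to noise from triplicate slides.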 Particulars: higher = more signal.
Test [5] concerns the target Neurogenic locus notch homolog protein 2 (Homo sapiens) (UniProt Q04721). The experiment in a line: small molecules binding Notch2 protein – biochemical, small-molecule microarray, 635 nm fluorescence, stem cell growth factors, primary screen (AID 1073). Particulars: higher = more signal.
Test [6] concerns the target Pro-neuregulin-1, membrane-bound isoform (Homo sapiens) (UniProt Q02297). The experiment in a line: small molecules binding neuregulin-1 protein – biochemical, small-molecule microarray, fluorescence 635/667, psychiatric disease protein project, primary screen (AID 1075).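 Note: score combines 667 nm spot fluorescence with signal to noise.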 Particulars: NRG1 binding, 635 nm fluorescence, higher = more signal.
Test [7] relates to Neuregulin-1 EGF-like domain. The experiment in a line: small molecules binding NRG1 EGF domain – biochemical, small-molecule microarray, 635 nm fluorescence, primary screen (AID 1081).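 Note: binding of the protein to compounds printed on small-molecule microarray slides.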 The conditions noted are these: higher = more signal.
A short description of test [8]: FRG1 expression reporter modulators in myotubes – cell-based, C2C12 myotubes, firefly/Renilla luciferase, luminescence, FRG1 inhibition for FSHD, primary screen (AID 1084). The conditions noted are these: FRG1 promoter luciferase, higher = more signal, called active from +8 up or from −8 down.
A short description of test [9]: small molecules captured by biotinylated probe aFST – biochemical, small-molecule microarray, fluorescence 635/667, stem cell growth factor project, primary screen (AID 1086).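 Note: score merges 667 nm fluorescence with signal-to-noise of each printed compound spot.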 The conditions noted are these: higher = more signal.
Test [10] can be described thus: binders of probe aHhip on microarray, primary screen, stem cell growth factor project, biochemical, small-molecule microarray, fluorescence 635/667 (AID 1087).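 Note: score merges spot fluorescence at 667nm with spot signal to noise ratio.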 The conditions noted are these: higher = more signal.
Test [11] deals with PRMT1 (protein arginine N-methyltransferase 1). Put plainly: small molecules binding arginine methyltransferase PRMT1 – biochemical, small-molecule microarray, 635 nm fluorescence, primary screen (AID 1088).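 Note: binding of Prmt1 protein to compounds spotted on small-molecule microarray slides.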 The conditions noted are these: higher = more signal.
Test [12] can be described thus: growth effects on S. cerevisiae YJM789 – YJM789 clinical isolate, OD600, 24 h, basal, primary screen (AID 1089).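 Note: growth of clinical yeast isolate S. cerevisiae YJM 789 seeded 1000 cells per well; test concentration not given here.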 The conditions noted are these: higher = more signal, called active from +8 up or from −8 down.
The nature of test [13]: S. pombe growth modifiers, basal conditions – strain 972, OD600, 24 h, no modulator, primary screen (AID 1090).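 Note: basal condition with compound alone and no growth modifier present; test concentration not given here.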 The conditions noted are these: S. pombe 972 growth, higher = more signal, called active from +8 up or from −8 down.
Test [14] is described as follows: budding yeast growth modifiers under rapamycin – strain BY4716, OD600, 96 h, primary screen (AID 1091). Note: test concentration not given here. The conditions noted are these: S. cerevisiae BY4716 + rapamycin, higher = more signal, called active from +8 up or from −8 down.
The target of test [15] is Torsin-1A-interacting protein 2 (Homo sapiens) (UniProt Q8NFQ8). The experiment in a line: small molecules binding lysate-expressed LULL1 – cell lysate, human LULL1 lysate, 635/667 nm fluorescence, primary screen (AID 1092).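 Note: probe is lysate of COS7 cells overexpressing human LULL1; score merges per-feature 667 nm fluorescence with signal-to-noise.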 The conditions noted are these: small-molecule microarray, hLULL1 lysate binding, 635 nm fluorescence; higher = more signal.
Chain of Torsin-1A-interacting protein 2 (Homo sapiens) (Q8NFQ8 whole entry, looked up): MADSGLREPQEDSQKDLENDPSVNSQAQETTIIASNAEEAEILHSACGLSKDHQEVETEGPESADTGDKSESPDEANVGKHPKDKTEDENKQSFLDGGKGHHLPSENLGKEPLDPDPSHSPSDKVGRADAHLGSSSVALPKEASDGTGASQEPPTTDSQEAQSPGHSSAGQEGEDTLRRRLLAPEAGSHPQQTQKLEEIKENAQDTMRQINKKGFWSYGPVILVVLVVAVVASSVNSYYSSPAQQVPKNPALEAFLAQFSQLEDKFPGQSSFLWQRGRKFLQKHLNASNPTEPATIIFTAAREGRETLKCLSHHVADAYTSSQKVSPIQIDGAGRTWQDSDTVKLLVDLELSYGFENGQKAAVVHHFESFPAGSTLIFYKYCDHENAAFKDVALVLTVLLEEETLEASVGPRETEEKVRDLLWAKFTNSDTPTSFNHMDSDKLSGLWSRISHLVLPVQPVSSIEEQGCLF
The nature of test [16]: optical density change of DRC41 E. coli – strain DRC41, OD650, 24 h, E. coli filamentation project, primary screen (AID 1093).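 Note: MC1000 strain lacking acrAB efflux and sulA so SOS filamentation is blocked; test concentration not given here.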 Particulars: E. coli DRC41 growth, higher = more signal, called active from +8 up or from −8 down.
Test [17] in a line: probe aLefty2 binding to arrayed compounds – biochemical, biotinylated probe, 635/667 nm fluorescence, primary screen (AID 1094).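 Note: score merges spot fluorescence near 667 nm with spot signal-to-noise ratio.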 The conditions noted are these: small-molecule microarray, higher = more signal.
Test [18] relates to Noggin (protein binding on small-molecule microarray). Put plainly: small molecules binding Noggin protein – biochemical, 635/667 nm fluorescence, primary screen (AID 1095).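 Note: score merges 667 nm feature fluorescence with signal to noise over triplicate slides.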 Particulars: 635 nm fluorescence, higher = more signal.
The target of test [19] is Neurogenic locus notch homolog protein 3 (Homo sapiens) (UniProt Q9UM47). Put plainly: small molecules binding NOTCH3 protein – biochemical, 635/667 nm fluorescence, primary screen (AID 1096). Particulars: small-molecule microarray, 635 nm fluorescence, higher = more signal.
Test [20] in a line: probe aEGFR binding to arrayed compounds – biochemical, biotinylated probe, 635/667 nm fluorescence, primary screen (AID 1097).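 Note: probe is a biotinylated anti-EGFR antibody binding compounds printed on slides; score combines fluorescence near 667 nm and signal to noise of each spot.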 The conditions noted are these: small-molecule microarray, higher = more signal.

Chain of Pro-neuregulin-1, membrane-bound isoform (Homo sapiens) (Q02297 whole entry, looked up, the tested form may be a part, canonical isoform): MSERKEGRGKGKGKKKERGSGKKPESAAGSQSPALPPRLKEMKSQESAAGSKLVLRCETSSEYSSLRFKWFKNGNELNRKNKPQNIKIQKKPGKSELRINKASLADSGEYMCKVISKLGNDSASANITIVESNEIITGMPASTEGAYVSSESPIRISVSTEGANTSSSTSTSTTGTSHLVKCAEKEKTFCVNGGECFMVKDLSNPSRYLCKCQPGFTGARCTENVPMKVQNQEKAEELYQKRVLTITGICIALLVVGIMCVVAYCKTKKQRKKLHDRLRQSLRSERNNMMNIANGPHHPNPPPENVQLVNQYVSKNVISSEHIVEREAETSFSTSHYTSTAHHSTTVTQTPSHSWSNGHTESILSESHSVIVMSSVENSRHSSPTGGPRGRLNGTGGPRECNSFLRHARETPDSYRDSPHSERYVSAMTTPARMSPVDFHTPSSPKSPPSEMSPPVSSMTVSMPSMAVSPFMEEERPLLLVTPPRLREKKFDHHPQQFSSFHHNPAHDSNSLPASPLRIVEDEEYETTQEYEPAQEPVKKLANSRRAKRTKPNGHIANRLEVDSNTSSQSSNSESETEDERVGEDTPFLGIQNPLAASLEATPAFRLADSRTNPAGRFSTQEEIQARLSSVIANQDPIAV
Chain of Neurogenic locus notch homolog protein 2 (Homo sapiens) (Q04721 whole entry, looked up, canonical isoform): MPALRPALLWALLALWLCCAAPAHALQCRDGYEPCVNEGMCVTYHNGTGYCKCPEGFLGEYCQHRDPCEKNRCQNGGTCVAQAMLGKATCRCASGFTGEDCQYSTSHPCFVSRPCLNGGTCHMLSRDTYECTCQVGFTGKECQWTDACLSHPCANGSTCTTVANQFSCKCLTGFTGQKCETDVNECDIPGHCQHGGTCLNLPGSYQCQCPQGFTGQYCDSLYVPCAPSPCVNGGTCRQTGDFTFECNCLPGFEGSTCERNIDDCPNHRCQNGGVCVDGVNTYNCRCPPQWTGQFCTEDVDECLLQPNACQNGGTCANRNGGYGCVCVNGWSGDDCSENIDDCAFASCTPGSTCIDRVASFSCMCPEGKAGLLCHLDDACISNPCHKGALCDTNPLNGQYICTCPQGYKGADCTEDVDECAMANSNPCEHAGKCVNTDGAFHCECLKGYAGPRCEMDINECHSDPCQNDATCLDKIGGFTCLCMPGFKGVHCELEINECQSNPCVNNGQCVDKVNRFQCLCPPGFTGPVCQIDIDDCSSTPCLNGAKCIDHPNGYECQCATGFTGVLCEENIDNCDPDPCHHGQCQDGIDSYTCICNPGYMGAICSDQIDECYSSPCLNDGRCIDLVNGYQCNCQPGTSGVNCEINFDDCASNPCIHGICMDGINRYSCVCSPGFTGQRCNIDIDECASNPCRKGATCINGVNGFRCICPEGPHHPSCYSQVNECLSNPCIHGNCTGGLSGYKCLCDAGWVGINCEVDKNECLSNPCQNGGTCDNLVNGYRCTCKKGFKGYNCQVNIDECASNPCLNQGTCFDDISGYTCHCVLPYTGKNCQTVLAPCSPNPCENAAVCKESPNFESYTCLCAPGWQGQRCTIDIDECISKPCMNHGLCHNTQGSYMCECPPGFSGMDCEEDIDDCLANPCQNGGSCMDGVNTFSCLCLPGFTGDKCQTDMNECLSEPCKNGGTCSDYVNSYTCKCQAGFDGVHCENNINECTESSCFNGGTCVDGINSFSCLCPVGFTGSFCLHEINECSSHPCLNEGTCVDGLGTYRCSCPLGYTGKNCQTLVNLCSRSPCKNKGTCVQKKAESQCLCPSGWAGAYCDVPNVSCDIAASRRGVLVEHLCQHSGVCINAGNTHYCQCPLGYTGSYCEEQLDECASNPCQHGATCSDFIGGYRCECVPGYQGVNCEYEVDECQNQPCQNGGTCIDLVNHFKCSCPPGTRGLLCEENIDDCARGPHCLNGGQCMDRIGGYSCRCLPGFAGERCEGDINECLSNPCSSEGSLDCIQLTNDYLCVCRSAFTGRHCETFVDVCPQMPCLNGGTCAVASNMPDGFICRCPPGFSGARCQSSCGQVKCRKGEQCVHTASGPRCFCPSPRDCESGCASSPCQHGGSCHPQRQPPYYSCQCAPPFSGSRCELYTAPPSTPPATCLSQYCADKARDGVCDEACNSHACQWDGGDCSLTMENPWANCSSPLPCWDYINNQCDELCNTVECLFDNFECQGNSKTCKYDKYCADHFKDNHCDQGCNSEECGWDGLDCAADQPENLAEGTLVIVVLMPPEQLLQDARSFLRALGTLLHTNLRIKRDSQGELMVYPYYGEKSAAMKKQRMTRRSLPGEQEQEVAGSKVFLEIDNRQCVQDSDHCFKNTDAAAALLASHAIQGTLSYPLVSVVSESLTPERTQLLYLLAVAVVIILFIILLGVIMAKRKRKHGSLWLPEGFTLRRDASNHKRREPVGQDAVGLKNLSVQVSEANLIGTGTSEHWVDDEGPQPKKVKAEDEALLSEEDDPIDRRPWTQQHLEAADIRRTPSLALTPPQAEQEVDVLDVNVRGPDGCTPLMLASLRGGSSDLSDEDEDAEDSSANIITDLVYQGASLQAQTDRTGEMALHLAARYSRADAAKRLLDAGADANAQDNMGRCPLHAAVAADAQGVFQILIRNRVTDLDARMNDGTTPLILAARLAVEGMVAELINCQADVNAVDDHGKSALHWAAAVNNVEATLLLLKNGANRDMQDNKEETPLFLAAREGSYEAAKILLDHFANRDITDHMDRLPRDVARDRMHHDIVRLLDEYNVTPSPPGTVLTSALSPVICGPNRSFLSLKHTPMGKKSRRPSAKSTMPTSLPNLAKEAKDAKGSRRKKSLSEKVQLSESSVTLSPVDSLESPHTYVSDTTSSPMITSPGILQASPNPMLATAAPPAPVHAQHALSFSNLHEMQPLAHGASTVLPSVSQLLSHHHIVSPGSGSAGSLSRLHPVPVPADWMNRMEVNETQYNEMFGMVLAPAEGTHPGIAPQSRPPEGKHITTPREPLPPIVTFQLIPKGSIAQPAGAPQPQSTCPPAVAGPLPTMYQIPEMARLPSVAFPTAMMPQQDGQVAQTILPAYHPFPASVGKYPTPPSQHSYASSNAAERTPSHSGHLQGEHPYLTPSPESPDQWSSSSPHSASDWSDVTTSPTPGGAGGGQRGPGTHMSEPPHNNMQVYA

For `Cc1ccc(S(=O)(=O)N[C@H]2COC(=O)CC=C[C@H](C)COC(=O)N[C@@H](C)C(=O)CC=C[C@@H]2C)cc1`, the composite z-score was -0.667 in test [1]; 1.16 in test [2]; -0.22 in test [3]; 0.168 in test [4]; -0.0113 in test [5]; -0.195 in test [6]. In addition, the composite z-score is 0.527 in test [7]; 0.0218 in [9]; 0.0053 in test [10]; 0.67 in [11]; -0.866 in [15]; -0.215 in [17]. Besides, the figures for the composite z-score in test [18], in test [19] and in test [20] were 1.18, 0.354 and 0.0486, respectively. For the same molecule, the z-score in test [8] was 0.502 (inactive); in test [12], -0.11 (inactive); in test [13] it was -0.784 (inactive); in [14], 0.978 (inactive); in test [16] it was 0.12 (inactive).
For `C=C(COC)/C(=C/C[C@H](OC(C)=O)c1ccc(OCCO)cc1)c1cnc2ccccc2c1`, the composite z-score in test [1] is 0.0732; in [2] it was 0.0548; in [3], 0.0001; in [4], 0.765; in test [5] it was 1.41; in test [6] it was -0.0967. Also, the composite z-score in test [7] came out at 0.99; in test [9] it was 0.372; in [10], 0.176; in [11], 1.46; in test [15] it was 1.05; in [17], 0.0707. Further, the composite z-score in [18] is 0.935; in test [19], 1.1; in test [20], -0.0039. In addition, the z-score in test [8] was 0.345 (inactive); in [12] it was 1.53 (inactive); in test [13], -1.49 (inactive); in test [14], 1.09 (inactive); in [16] it was 1.12 (inactive).
For `COc1ccc([Si](C)(C)[C@@H]2[C@@H](CCO)O[C@]3(C(=O)N(Cc4ccccc4)c4ccccc43)[C@H]2C)cc1`, the composite z-score in test [1] was -0.377; in [2], 0.274; in test [3] it was -0.0692; in [4] it was 0.351; in test [5] it was 0.216; in [6], -0.01. The composite z-score in test [7] is 0.501; in test [9], -0.0439; in test [10] it was -0.0994; in test [11] it was 1.06; in [15] it was 0.955; in [17], -0.228. Besides, the values for the composite z-score in test [18], in [19] and in test [20] were 0.0139, 0.167 and -0.143, respectively. Also, the z-score in test [8] was 0.377 (inactive); in test [12] it was 0.566 (inactive); in test [13], 0.124 (inactive); in test [14], 1.24 (inactive); in test [16], 1.73 (inactive).
Regarding `CCC1=C2CN(Cc3ccccc3Br)[C@@H]([C@@H](O)Cc3ccccc3)C2C=CCC1` (stereo not given in full), the composite z-score was -0.525 in test [1]; -0.12 in test [2]; -0.0858 in test [3]; 0.528 in [4]; 0.814 in test [5]; 0.421 in test [6]. The composite z-score in test [7] was 0.817; in [9] it was 0.788; in test [10], 0.0881; in test [11], 1.24; in test [15], 2.11; in test [17], -0.125. Further, the composite z-score in test [18] is 0.515; in test [19], 1.05; in [20] it was -0.0981. Further, the z-score in test [8] is -1.83 (inactive); in test [12], -0.828 (inactive); in test [13], -5.56 (inactive); in [14], -1.13 (inactive); in test [16], 0.777 (inactive).
In the case of `[N-]=[N+]=NCc1ccccc1C[C@@]1(C(=O)O)N=C(c2ccc(OCCCO)cc2)O[C@@H]1c1ccccc1N=[N+]=[N-]`, the composite z-score was 0.168 in test [1]; -0.259 in test [2]; -0.0242 in test [3]; 0.377 in test [4]; 1.55 in [5]; 1.66 in test [6]. The composite z-score in [7] was 1.22; in test [9], 0.521; in test [10], -0.0994; in test [11], 1.51; in [15], 3.16; in test [17], 0.0189. For the same molecule, the composite z-score was determined as 0.0183 in [18], 1.03 in test [19] and 0.0316 in [20]. For the same molecule, the z-score in test [8] is -1.6 (inactive); in [12] it was -0.41 (inactive); in test [13], -1.02 (inactive); in test [14] it was -0.85 (inactive); in test [16] it was 0.602 (inactive).
Consider `CCOC(=O)C[C@H]1[C@H](OC(=O)c2ccccc2-c2ccccc2)[C@@H](NC(=O)C2CCCCC2)c2cc(OCCCO)ccc2N1C(=O)c1ccccc1`, for which the composite z-score in test [1] is -0.43; in [2], 0.0236; in test [3], -0.041; in test [4], 0.687; in test [5], 0.797; in [6] it was 0.0516. The composite z-score in test [7] was 0.652; in [9], 0.0322; in test [10] it was -0.0047; in test [11] it was 0.884; in test [15] it was 0.928; in test [17], -0.0498. For the same molecule, the composite z-score in test [18] worked out at 0.203; in test [19], 0.352; in [20], 0.232. Besides, the z-score in test [8] is 0.404 (inactive); in test [12], 1.2 (inactive); in test [13], 0.543 (inactive); in test [14], 1 (inactive); in test [16] it was 2.19 (inactive).
